The record followed here is PubChem BioAssay AID720534 (National Center for Advancing Translational Sciences (NCATS), 2013).

In all, about 1,600 compounds went through this assay and about 990 (62%) were called active. About 30% were inconclusive and are not listed. Calls come from the whole dose curve; as a rule, active = well fitted inhibition curve with a large enough effect; inconclusive = small, poorly fitted or top-dose-only effect; inactive = no such curve, though single readings can be large or run the other way. The set was probably picked from earlier hits. Not all results are given here.
Potency is the fitted concentration of half-maximal effect.

The nature of this assay: qHTS for Inhibitors of TGF-b: Confirmation of Cherry Picks. Note: nearly all actives have a fitted effect of over 65% in size. Conditions: HepG2 CAGA-GFP TGF-b reporter, GFP fluorescence, 18 h, cells stimulated with TGF-beta, 500 pg/mL; series mostly up to 46.1 µM; activity, negative = inhibition: at the top concentration. From the text:
TGF-b is a main component in the TGF-b signaling pathway which plays diverse roles in cellular and development pathways. TGF-b is mediated through transcription factors called "Smads". Although the Smad-dependent pathway is the primary canonical TGF-b signaling mode, TGF-b1 can also activate alternative signaling pathways, including those involving MAPK (ERK, JNK and p38). This interaction may mediate or enhance Smad-dependent responses, or can exert Smad-independent effects. The complexity of this signaling cascade allows the TGF-b superfamily to perform unique, overlapping or redundant functions. We believe that targeting the TGF-beta pathway at the Smad-transcription factor level may eliminate the consequences of disrupting the entire pathway and offer specificity without affecting other signaling pathways. Smad3 is the primary transducer of TGF-b's signals and Smad3 regulates many functions attributed to TGF-b signaling. We hypothesize that Smad3 inhibitors will selectively eliminate Smad3-specific TGF-beta signals without undesired off-target effects. We aim to identify Smad3-small molecule antagonists using a quantitative high throughput screening (qHTS) approach. In this assay, hits identified from the primary screen were re-tested. MH087449NIH Chemical Genomics Center [NCGC] NIH Molecular Libraries Probe Centers Network [MLPCN] MLPCN Grant: MH087449 Assay Submitter (PI): Sushil Rane, National Institute of Diabetes and Kidney Diseases
Suspensions of trypsinized HEPG2 CAGA-GFP cells were dispensed into white, tissue culture-treated, solid 1536-well plates at 5uL/well (1000 cells/well final concentration) in DMEM medium supplemented with 1% FBS. Plates were incubated at 37 degrees C for 2 hours, after which 23 nL of compounds or DMSO were delivered to each well using a pin tool. One uL of recombinant TGF-beta in DMEM (1% FBS) was then dispensed (500 pg/mL final concentration), and plates were incubated at 37 degrees C for 18 hours. The plates were measured on an Acumen eX3 Explorer plate reader for GFP fluorescence (ex488/em500-530). GFP values were calculated by determining the mean GFP fluorescence of individual cells, and compiling these values for each well to determine a total well GFP signal. The %Activity was determined from the corrected fluorescence values. A titration of the known TGF-B inhibitor SB431542 was included to monitor plate performance, while unstimulated HEPG2 (-TGF-B) control wells were used to normalize %Activity of identified inhibitors; unstimulated wells corresponded to 100%Activity (full inhibition), while stimulated cell controls (+DMSO) were used to normalize 0%Activity (no inhibition). Concentration-response curves were fitted to the signals arising from the resulting fluorescence. The concentration-effect curves were then classified based on curve quality (r2), response magnitude and degree of measured activity, and compounds were subsequently categorized based on their curve class.
In general terms: qHTS replaces the single test concentration by a dilution series.
In the case of `Cc1ccc(S(=O)(=O)Nc2nc3ccccc3nc2N2CCc3ccccc3C2)cc1`, the Potency is 18.4 µM (active).
`O=C(/C(=C/c1cccc(Cl)c1)c1nc2ccccc2[nH]1)c1ccccc1`: the Potency was 2.91 µM (active).
In the case of `COc1cc(NC(=O)c2[nH]cnc2C(N)=O)cc(C(=O)Nc2cccc(C(F)(F)F)c2)c1`, the Potency was 16.4 µM (active).
Regarding `O=C(Nc1ccc(Cl)cc1)Nc1nnc(/C=C/c2ccccc2)s1`, the “activity, negative = inhibition” value was -28.9% (inactive).
With `COc1ccc(C)cc1S(=O)(=O)N1CCN(S(=O)(=O)c2cc(C(=O)O)ccc2C)CC1`, the “activity, negative = inhibition” value was -6.42% (inactive).
As for `CC(=O)c1cccc(-c2cnc3c(NC=O)cc(-c4ccc(N(C)C)cc4)cn23)c1`, the Potency was 7.31 µM (active).
In the case of `CCC(C)N1C(=O)S/C(=C/c2ccc(Sc3nc4ccccc4[nH]3)o2)C1=O` (stereo not given), the Potency was 5.17 µM (active).
The same measure, in the same setting: next, `CN(C)c1nc(N)nc(CSc2nnnn2-c2cccc3ccccc23)n1`: 7.31 µM (active); `Clc1cccc(Cc2c(-c3cccc(Cl)c3)nc3ccc(Cl)cn23)c1`: 18.4 µM (active).
The same measure, in the same setting: next, `c1ccc2cc3c(NCCN4CCOCC4)ccnc3cc2c1`: 18.4 µM (active); `Cc1cccc(NS(=O)(=O)c2ccc(-c3cnc(C4CC4)o3)cc2)c1`: 16.4 µM (active); `Cc1nc(/N=C(\N)NC(=O)NC2CCCCC2)nc2ccccc12`: 11.6 µM (active).
Regarding `COC(=O)COc1cccc2c(=O)n(CC(=O)NCc3ccccc3)ccc12`, the “activity, negative = inhibition” value is -17.8% (inactive).
With `S=C(NCC1COc2ccccc2O1)Nc1ccc(Br)cc1` (stereo not given), the Potency is 18.4 µM (active).
Same read-out and setting: next, `CN(C)c1nc(=Nc2cccc(Cl)c2)ss1`: 5.17 µM (active); `Cc1cccc(NC(=O)c2nc(S(=O)(=O)Cc3ccccc3)ncc2Cl)c1`: 4.11 µM (active); `COc1cc(NC(=O)COC(=O)c2ccc([N+](=O)[O-])s2)cc(OC)c1OC`: 23.1 µM (active).
Take `c1ccc(-c2cn3c(n2)CCc2ccc4cccnc4c2-3)cc1`: the “activity, negative = inhibition” value is -25.2% (inactive).
Regarding `Cc1oc2c(F)c(F)c(F)c(F)c2c1S(=O)(=O)Nc1cccc(C(F)(F)F)c1`, the Potency is 20.6 µM (active).
`COc1ccc(CC(=O)Nc2ccccc2NC(=O)c2ccco2)cc1OC`: the “activity, negative = inhibition” value is -18% (inactive).
As for `Clc1ccc2c(c1)C1=C(C(c3ccncc3)O2)C(c2ccc(Br)cc2)n2ncnc2N1` (stereo not given), the Potency is 2.31 µM (active).
The same measure, in the same setting: next, `Oc1c(CN2CCN(c3ccc(F)cc3)CC2)cc(Cl)c2cccnc12`: 6.51 µM (active).
The same measure, in the same setting: next, `CC(=O)c1ccc(-c2cnc3c(NC=O)cc(-c4cccc(NS(C)(=O)=O)c4)cn23)cc1`: 0.731 µM (active); `OCC1OC(n2cnc3c(N4CCCC4)ncnc32)C(O)C1O` (stereo not given): 2.59 µM (active); `Cc1ccc(CN2CC(N3CCC(Cc4ccccc4)CC3)CS2(=O)=O)cc1` (stereo not given): 20.6 µM (active).
Take `COc1ccc2nc(N3CCN(C(=O)c4ccc([N+](=O)[O-])o4)CC3)sc2c1`: the Potency was 20.6 µM (active).
For `COc1ccc(C(=O)c2c3ccc([N+](=O)[O-])cc3[n+]([O-])n2CCCN)cc1`, the Potency is 18.4 µM (active).
On the same count and under the same terms, next, `OCCCNc1nccc(-c2cc(Nc3cccc(Cl)c3)ncn2)n1`: 0.411 µM (active).
With `CCCOc1ccc(F)cc1-c1cc(C(=O)Nc2ccc(F)c(Cl)c2)[nH]n1`, the Potency is 20.6 µM (active).
Same read-out and setting: next, `CCOC(=O)C1=C(N)N(c2ccc(C)cc2)C2=C(C(=O)CCC2)C1c1cccs1` (stereo not given): 23.1 µM (active); `Cc1nn(-c2ccccc2)c(C)c1/C=N/NC(=O)CSc1nc2ccccc2c(=O)n1-c1ccccc1`: 2.31 µM (active); `O=C(Nc1ccc(Br)cn1)c1ccc([N+](=O)[O-])o1`: 18.4 µM (active).
With `Cc1cccc2sc(N(CCCN(C)C)C(=O)CCS(=O)(=O)c3ccccc3)nc12`, the Potency is 5.17 µM (active).
The same measure, in the same setting: next, `CC(=NNC(=S)N1CCCCCC1)c1ccccn1`: 0.651 µM (active).
On the same count and under the same terms, next, `O=C(NC1=CC(=O)c2ccccc2C1=O)c1ccccc1`: 5.17 µM (active); `COc1ccc(-c2onc(C)c2-c2ccc3c(c2)OCCO3)c(O)c1`: 16.4 µM (active).
`CCN(CC)C(=O)C1=C(C)N(Cc2ccc(C(C)(C)C)cc2)C(=O)C(CC(=O)NCc2cccc3ccccc23)C1` (stereo not given): the Potency is 14.6 µM (active).
With `CN(c1ccccc1)S(=O)(=O)c1ccc(C(=O)N2CCN(c3ccccc3Cl)CC2)cc1`, the Potency was 5.8 µM (active).
The same measure, in the same setting: next, `O=C(Nc1nnc(S(=O)(=O)N2CCCCCC2)s1)c1cccc(Br)c1`: 23.1 µM (active).
Regarding `O=C(Nc1ccc(C2CC2(Cl)Cl)cc1)c1cccc([N+](=O)[O-])c1` (stereo not given), the “activity, negative = inhibition” value is -80.8% (inactive).
Regarding `COc1ccc(CNC(=O)C[C@H]2C[C@H](C(=O)N3CCOCC3)[C@@]3(CCC4CCCC4)c4[nH]c5ccc(Cl)cc5c4CCN3C2=O)cc1OC`, the Potency was 4.61 µM (active).
For `COc1cc(/C=C2\Oc3ccc(C#Cc4ccc(O)cc4)cc3C2=O)cc(OC)c1`, the Potency is 6.51 µM (active).
For `COc1cccc2sc(N(CCCN(C)C)C(=O)CCS(=O)(=O)c3ccccc3)nc12`, the Potency is 3.26 µM (active).
On the same count and under the same terms, next, `CCOc1ccc(CCN2C(=S)N([C@@H](CC(C)C)CN3CCC[C@@H]3CN3C(=S)NC[C@@H]3Cc3ccc(O)cc3)C[C@@H]2CC(C)C)cc1`: 18.4 µM (active).
In the case of `COC(=O)N/N=C/c1cn(CCCOc2ccc(C)cc2)c2ccccc12`, the Potency is 14.6 µM (active).
Still for that read-out and setting: next, `CN(C)CCNC(=O)c1ccc(Cl)c2cc3ccccc3nc12`: 3.26 µM (active); `Cc1cccc(CS(=O)(=O)c2ncc(Cl)c(C(=O)Nc3ccc(F)cc3)n2)c1`: 5.17 µM (active).
Regarding `Cn1c(=O)n(C)c2cc(S(=O)(=O)N3CCCc4ccccc43)ccc21`, the “activity, negative = inhibition” value was -40.6% (inactive).
`O=[N+]([O-])c1ccccc1S(=O)(=O)Nc1cccc2cccnc12`: the Potency is 13 µM (active).
The same measure, in the same setting: next, `COc1cc(CC(=O)Nc2nc(-c3ccc(F)c(F)c3)cs2)cc(OC)c1OC`: 11.6 µM (active).
On the same count and under the same terms, next, `Cc1ccnc(NC(=O)C2CCN(S(=O)(=O)c3c(C)c(C)cc(C)c3C)CC2)c1`: 7.31 µM (active); `Clc1ccc(Nc2nc(-c3cccs3)cs2)nc1`: 13 µM (active).
Still for that read-out and setting: next, `CCCOc1ccccc1C1CC(=O)Nc2cc3c(cc21)OCO3` (stereo not given): 8.2 µM (active); `Cc1cccc(-c2nc(Nc3ccc(O)cc3)c3ccccc3n2)c1`: 18.4 µM (active); `COc1cc(NC(=O)c2ccccc2NS(=O)(=O)c2ccc(Cl)s2)cc(OC)c1`: 5.8 µM (active).
